In all, about 2,100 compounds went through this assay and about 650 (31%) were called active. Not shown: some 16% with an inconclusive outcome. Some of the results follow. Unmarked numbers belong to inactive results. Calls come from the whole dose curve; as a rule, active = well fitted inhibition curve with a large enough effect; inconclusive = small, poorly fitted or top-dose-only effect; inactive = flat fitted curve, though single readings scatter.
test: qHTS for inhibitors of Vif-A3G interactions: Cherry picks; conditions: HeLa A3G-eYFP + Vif (tagged APOBEC3G with the HIV-1 protein that degrades it), 24 h; Potency: eYFP fluorescence increase; series mostly up to 36.9 µM; activity, negative = fluorescence increase: at the top concentration; note: nearly all actives have a fitted effect of over 80% in size; for activity, negative = fluorescence increase: % of control where 0% means no effect
Excerpt: The recent discovery and characterization of host restriction factors, which provide a potent defense to invading retroviruses, has provided new targets for antiviral drug development. APOBEC3G (A3G) and APOBEC3F (A3F) are potent cytidine deaminases that block HIV-1 replication; HIV-1 expresses the Vif protein, which counteracts A3G and A3F by binding to them and inducing their proteasomal degradation. The Vif-A3G and Vif-A3F interactions provide two potential targets for development of small molecules which can interfere with the ability of Vif to degrade A3G or A3F. […] To identify inhibitors that can interfere with Vif mediated degradation of A3G and A3F, we have developed Hela cell lines that stably express A3G or A3F tagged with eYFP at the C-terminal end (A3G-eYFP or A3F-eYFP, respectively) and Vif. In the absence of an inhibitor, Vif induces degradation of A3G-eYFP and A3F-eYFP, and the cells are not fluorescent. In the presence of an inhibitor, it is expected that Vif will be unable to degrade A3G-eYFP and/or A3F-eYFP, resulting in an increase in yellow fluorescence. In this assay, Vif A3G was screened against the cherry picks ordered from the MLSMR. NIH Chemical Genomics Center [NCGC] NIH Molecular Libraries Probe Centers Network [MLPCN] MLPCN Grant: MH093245 Assay Submitter (PI): Vinay Pathak, National Cancer Institute
A3G-Vif cells were harvested from T225 flask and resuspended in phenol free OPTI-MEM medium with 5% FBS. Then 5 uL of 140,000 cells/mL resuspended cells was dispensed into each well of low base Aurora COC 1,536-well plates (black walled, clear bottom) using a Multidrop Combi dispenser. After overnight culture at 37 deg C with 5% CO2, a total of 23 nL of compounds at 5 selected concentrations from the NPC or positive control (2 mM stock of MG132) in DMSO was transferred to each well of the assay plate using a pintool (Kalypsys, San Diego, CA), and the plates were further incubated at 37 deg C with 5% CO2 for 24 hours. After that, the plates were measured on Acumen Explorer (TTP Lab Tech). The fluorescence was detected by 488 nm/Ex and […].
Potency is the fitted concentration of half-maximal effect.

Compound | activity, negative = fluorescence increase | Potency
CCN(CC)c1ccc(/C=C2\C(=N)N3N=C(CC(=O)N4CCOCC4)SC3=NC2=O)cc1 | – | 0.177 µM (active)
O=S(=O)(Nc1cc(Sc2ncn[nH]2)c(O)c2ccccc12)c1ccccc1 | -17.9% | –
O=C(OC12CC3CC(CC(C3)C1)C2)c1ccc(NCc2cc(O)ccc2O)cc1 | 1.32% [at 46.1 µM] | –
Cc1cc(-n2c(C)cc(C(=O)CCl)c2C)no1 | -5.58% | –
Cc1ccc(NC(=O)Cc2ccc(-n3cccc3)cc2)c(C)c1 | 7.11% [at 46.1 µM] | –
CC[n+]1cc(C)ccc1/C=C/c1ccc(N(C)C)cc1 | – | 14 µM (active)
Cc1sc2nc(CSCC(=O)Nc3ccccc3C#N)[nH]c(=O)c2c1C | -16% [at 46.1 µM] | –
O=C1S/C(=C/c2ccc(N3CCOCC3)o2)C(=O)N1Cc1ccc(F)cc1 | – | 2.8 µM (active)
COc1cnc(-c2ccccn2)nc1Oc1ccc(F)cc1F | 3.98% [at 46.1 µM] | –
CC(=O)Nc1ccc(S(=O)(=O)Nc2nc3ccccc3nc2Nc2ccc(N)cc2)cc1 | -7.33% [at 46.1 µM] | –
CCN(C)c1ccc(/C=N\n2nnnc2N)cc1 | -4.68% | –
N#CC1=C(N)C(C#N)(C#N)[C@H](c2ccoc2)[C@H]2CN(Cc3ccccc3)CC=C12 | -15.3% | –
CC1=C/C(=C\C=C(C#N)C#N)N(C)c2ccccc21 | – | 2.59 µM (active)
O=C1c2cccc3c(N4CCCCC4)ccc(c23)C(=O)N1c1cccc(O)c1 | -14.5% [at 46.1 µM] | –
Cc1ccc(NC(=O)CSc2n[nH]c(-c3ccccn3)n2)cc1 | 1.26% [at 46.1 µM] | –
CCCN1C=CC(=CC=C(C#N)C#N)C=C1 | – | 15.8 µM (active)
Cc1ccc(N=Cc2c(O)n(-c3nccs3)c(=O)c3ccccc23)c(C)c1 | – | 16.4 µM (active)
CN1C(=O)/C(=C/c2ccccc2OCc2ccc(F)cc2)N(C)C1=S | – | 23.1 µM (active)
COc1cc(/C=C2/SC(=S)N(CCC(=O)Nc3ccccc3)C2=O)cc(OC)c1OC | – | 18.4 µM (active)
Cc1ccc(Nc2nc(Cl)c(C=O)s2)cc1Cl | – | 16.4 µM (active)
COc1ccc(C(=O)NC2CCCc3ccccc32)cc1[N+](=O)[O-] (centres undefined) | 1.3% | –
CCN1C(=O)/C(=C/C=C2\N(CC)c3cc(S(=O)(=O)N(C)C)ccc3N2c2ccccc2)SC1=S | – | 4.44 µM (active)
CCOC(=O)c1cc(-c2ccccc2C)n(CC2CC(c3ccc(OC)cc3)=NO2)n1 (centres undefined) | -4.85% | –
COc1nc(-c2ccccc2)cc(-c2ccc3c(c2)OCO3)c1C#N | -8.86% | –
Cc1ccc(N/C(N)=N/c2nc(CSc3nnc(C)s3)cc(=O)[nH]2)c(C)c1 | -3.92% | –
Cn1c(N)c(-c2ccccc2)c2ccc([N+](=O)[O-])cc2c1=O | – | 15.8 µM (active)
CC(NC(=S)Nc1cccc(C(F)(F)F)c1)C(C)(C)C (centres undefined) | 13.5% [at 46.1 µM] | –

Compound | activity, negative = fluorescence increase | Potency
C[C@@H]1O[C@@H](O[C@@H]2C(=O)c3c(O)cc(O)cc3O[C@H]2c2ccc(O)c(O)c2)[C@H](O)[C@H](O)[C@H]1O | -4.71% | –
COc1cccc(Sc2ccccc2/C=N/NC(N)=O)c1 | -2.6% | –
COc1cc(OC)cc(C(=O)N/N=C/c2ccc(OC)c(COc3ccc4ccccc4c3)c2)c1 | 0.593% | –
COc1cc(/C=C(/C(=O)c2cccs2)c2nc3ccccc3[nH]2)ccc1O | -7.69% | –
CCn1c(=O)c2cc(C(=O)NCCCOC)sc2c2ccccc21 | -7.54% | –
S=c1[nH]nc(-c2cccnc2)n1/N=C/C(Cl)=C\c1ccccc1 | -14.4% | –
CC(C)(C)C(=O)Nc1sc2c(c1C#N)CCN(Cc1ccccc1)C2 | -0.815% [at 46.1 µM] | –
Clc1ccccc1Cn1c(/C=C/c2ccco2)nc2ccccc21 | -3.73% | –
CCOc1cc(/C=C(/C#N)C(=O)Nc2ccc(O)cc2)cc(Br)c1O | – | 15.8 µM (active)
O=C1CC(c2cc(F)ccc2F)c2cc3c(cc2N1)CCC3 (centres undefined) | -1.72% | –
O=C1c2cccc3c([N+](=O)[O-])ccc(c23)C(=O)N1c1ccccn1 | – | 5.8 µM (active)
Cc1ccc2[nH]c3c(c2c1)CCCC3NC(=O)CCl (centres undefined) | 0.871% | –
CN1/C(=C/C=C(/C#N)C(N)=O)C(C)(C)c2ccccc21 | -16.1% | –
CCOC(=O)c1c(C)sc(-c2c(-c3ccccc3)[nH]c3[nH]c(=O)[nH]c(=O)c23)c1O | – | 7.31 µM (active)
COc1cc(/C=C2\SC(=S)N(NC(=O)c3ccc(O)c(OC)c3)C2=O)ccc1O | – | 13 µM (active)
Cc1ccccc1NCC(=O)N=Nc1c(O)[nH]c2ccc([N+](=O)[O-])cc12 | -23.3% | –
COc1cc2c(cc1OC)C1=CC(=O)C(=O)N1C(C)(C)C2 | – | 17.7 µM (active)
COc1ccccc1N(C)S(=O)(=O)c1ccc(C(=O)OCC(=O)N2CCC2)cc1 | -5.51% | –
COc1ccc(NC(=O)C2(C)Cc3c(-c4cccc(NC(C)=O)c4)ccnc3O2)cn1 (centres undefined) | -5.51% | –
CCc1cc[n+](-c2nc3ccccc3nc2[N-]S(=O)(=O)c2ccc(Br)s2)cc1 | – | 20.6 µM (active)
Cc1cccc(C=Nc2ccccc2C(N)=O)c1 | 3.09% | –
COc1ccc(-n2nnnc2-c2ccccc2)cc1 | -2.72% | –
CCC(C)n1c(NC(=O)c2ccccc2)c(C#N)c2nc3ccccc3nc21 (centres undefined) | – | 18.4 µM (active)
Cc1noc(C)c1COc1ccc(C(=O)NNC(=O)c2ccccc2F)cc1 | -3.72% | –
CCN(Cc1ccccc1)c1ccc(/C=C/c2nccc3ccccc23)cc1 | – | 20.6 µM (active)
CC(O)CN(CC(C)O)c1ccc2c(c1)Cc1cc([N+](=O)[O-])ccc1-2 (centres undefined) | – | 3.26 µM (active)
COc1cc(C(=O)c2ccc3c(c2)OCO3)cc(OC)c1OC | -6.58% | –
